Records with an inconclusive call do not appear. The source made the active and inactive calls. The call rests on the fitted dose curve; in most records, active means well fitted inhibition curve with a large enough effect; inconclusive means small, poorly fitted or top-dose-only effect, or effect the other way, or another doubt; inactive means no such curve, though single readings can be large or run the other way.
Test: Confirmation Concentration-Response Assay for lipid storage modulators; further: nearly all actives have a fitted effect of over 80% in size;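 on activity change, negative = inhibition: -100% = full block of lipid deposition by 20 µM Triacsin C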
Details: Drosophila S3 cells, lipid droplet BODIPY/CellTracker ratio, 18-24 h; series mostly up to 46.1 µM; activity change, negative = inhibition: at the top concentration
Summary of the method: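 Cells at 5,000/well received compound as a titration plus oleic acid (added as 400 uM solution) and were incubated 18–24 h at 24 °C. BODIPY 493/503 lipid signal and CellTracker Red cell count were read by 488-nm laser-scanning cytometry. Activity was normalised to 20 uM Triacsin C.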
Potency means the concentration at half of the fitted maximal effect.

SMILES | Potency | activity change, negative = inhibition
CCN(CC)S(=O)(=O)c1cc(NC(=O)CNc2cccc(S(=O)(=O)N3CCOCC3)c2)ccc1C | 2.81 µM (active) | –
CCOc1ccc(CCNC(=O)CN2C(=O)NC3(CCCCC3C)C2=O)cc1OCC (stereo unspecified) | – | -25.3% (inactive)
CC(=O)Nc1cccc(C(=O)NC2CCCc3c2cnn3-c2ccccc2F)c1 (stereo unspecified) | 14.1 µM (active) | –
CCn1c(COc2ccc(Cl)cc2)nnc1SCC(=O)Nc1ccc2c(c1)OCCO2 | 11.2 µM (active) | –
CCCCCCCCCC[n+]1cccc2c3ccccc3ccc21 | 1.77 µM (active) | –
CCNC(=O)NC1(C(=O)N2CCC(Cc3ccccc3)CC2)CCCCC1 | – | -11.1% (inactive)
COC(=O)c1c(-c2c(Cl)cccc2Cl)noc1NC(=O)NN1CCOCC1 | 2.5 µM (active) | –
O=C1C(Nc2ccccc2)=C/C(=N/S(=O)(=O)c2cccs2)c2ccccc21 | 7.91 µM (active) | –
COCc1ccc(C(=O)NC(C)c2cnn(-c3ccccc3C)c2C)o1 (stereo unspecified) | 12.5 µM (active) | –
S=C(Nc1cc(Cl)ccc1Oc1ccccc1)N1CCN(c2ccccn2)CC1 | 2.5 µM (active) | –
CCOC(=O)c1cc2c(ccn2-c2ccc(F)cc2)n1CC(=O)NC(C)(C)C | 1.41 µM (active) | –
c1ccc(-c2cnn3c(-c4ccccc4)c(-c4ccccc4)nc3n2)cc1 | 3.15 µM (active) | –
CC(=O)N1CCN(C(=O)C2(NC(=O)Nc3ccc(C)cc3)CCCCC2)CC1 | – | 9.61% (inactive)
COc1ccc(CCNC(=O)CCCOc2cccc(C)c2C)cc1OC | – | -9.33% (inactive)
COC(=O)c1ccccc1NC(=O)c1ccc(F)cc1F | 1.41 µM [activator] (active) | –
Cc1ccc(C)c(OCc2cc(C(=O)N3CC[C@@H]4CCCC[C@H]4C3)no2)c1 | 14.1 µM (active) | –
COc1ccc(CCn2ccc(O)c(Cc3c(F)cccc3Cl)c2=O)cc1OC | 0.434 µM (active) | –
Cc1cc(C)cc(-n2ncc3c2CCCC3NC(=O)c2csnn2)c1 (stereo unspecified) | 0.0112 µM (active) | –

SMILES | Potency | activity change, negative = inhibition
Cc1cnc(NC(=O)CSc2ncc(-c3ccccc3)n2Cc2ccco2)s1 | – | 8.73% (inactive)
CCOC(=O)C1CCN(C(=O)C2(NC(=O)Nc3ccccc3C)CCCCC2)CC1 | 2.5 µM (active) | –
Cc1ccc(S(=O)(=O)NCCC2=CCCCC2)cc1C(N)=O | 22.3 µM (active) | –
COc1cc(NC(=O)COc2ccccc2[N+](=O)[O-])ccc1NC(=O)c1cccs1 | 17.7 µM (active) | –
CCOc1ccc(CCNC(=O)COC(=O)c2ccc3c(c2)OCCO3)cc1OCC | 1.41 µM (active) | –
N#Cc1ccsc1NC(=O)CN1CCN(S(=O)(=O)c2ccccc2C(F)(F)F)CC1 | 1.25 µM (active) | –
Cc1cccc(-n2ncc3c2CCCC3NC(=O)Cc2c(C)noc2C)c1C (stereo unspecified) | 14.1 µM (active) | –
COc1ccccc1C(=O)O[C@H]1[C@H](Cc2ccccc2)NS(=O)(=O)[C@H]2C[C@@H]3C=C[C@]12O3 | 8.88 µM (active) | –
COc1ccc(NC(=O)NC2(C(=O)N3CCCC(C)C3)CCCCC2)cc1 (stereo unspecified) | – | 19.7% (inactive)
C1=C(CCNc2ncnc3c2[nH]c2ccccc23)CCCC1 | 0.996 µM (active) | –
CCOC(=O)c1c(C)[nH]c(C(=O)OCC(=O)NCCc2ccc(OCC)c(OCC)c2)c1C | 0.888 µM (active) | –
COc1ccc(CC(=O)NCCc2ccc(OC)c(OC)c2)cc1 | – | 12.7% (inactive)
CCOc1ccc(CCNC(=O)COC(=O)c2cccc(N(C)C)c2)cc1OCC | 0.396 µM (active) | –
COc1ccc(CCNC(=O)COc2ccc(S(=O)(=O)NC3CCCCC3)cc2Cl)cc1OC | 3.97 µM (active) | –
O=C(Nc1cccc(F)c1)NC1(C(=O)N2CCC(O)CC2)CCCCC1 | – | 23.6% (inactive)
Cc1ccc(C(C(=O)NC2CCCCC2)N(Cc2ccco2)C(=O)Cc2c[nH]c3ccccc23)o1 (stereo unspecified) | 4.45 µM (active) | –
O=C(Nc1ccc(S(=O)(=O)N2CCCCC2)cc1)c1ccc(CN2CCc3ccccc3C2)cc1 | 7.91 µM (active) | –
Cc1ccc(NCc2ccc(O)c3ncccc23)cc1 | – | 11% (inactive)

— PubChem BioAssay AID1569 (National Center for Advancing Translational Sciences (NCATS), 2009)
